USP8 block – blocks human USP8 ubiquitin-rhodamine cleavage; 47,000 compounds, 4.2% hits; AID 1645853; inhibition, % at 20 µM; P40818; purified USP8, Ub-rhodamine cleavage fluorescence, 30 min
USP7 block – inhibitors of human USP7 deubiquitinase; 47,000 compounds, 0.3% hits; Q93009; purified USP7, Ub-rhodamine cleavage fluorescence; inhibition, % at 20 µM
USP10 inh – human USP10 deubiquitinase inhibition | purified USP10, Ub-rhodamine fluorescence, 60 min | inhibition, % at 20 µM | 47,000 compounds, 1.1% hits | AID 1645856
UCHL1 inh – blocks human UCHL1 ubiquitin-rhodamine cleavage; P09936; purified UCHL1, Ub-rhodamine cleavage fluorescence; inhibition, % at 20 µM; 47,000 compounds, 0.2% hits; AID 1645859
Target sequence (P09936 whole entry, looked up): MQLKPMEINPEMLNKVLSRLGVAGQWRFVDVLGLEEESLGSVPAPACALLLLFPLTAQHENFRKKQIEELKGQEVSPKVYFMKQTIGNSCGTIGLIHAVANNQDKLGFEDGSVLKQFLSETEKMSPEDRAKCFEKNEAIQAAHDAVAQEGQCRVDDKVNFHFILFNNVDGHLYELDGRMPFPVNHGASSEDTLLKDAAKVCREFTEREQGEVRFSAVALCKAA
Of the large screens only hits and unclear results are named; the others gave an inactive call. The list is not random: actives were taken first. Their share in the collection is about 4.6%. Cut-off read from the data, not from the text of the source: active = inhibition above about 30%; inactive = the rest.

Cc1ccc(-c2ncc(NC(=O)C3CCC3)cn2)cc1	USP8 block 33.3
Cc1ccc2c(C)c(C(=O)Nc3ccc4c(c3)NC(=O)C(C)O4)oc2c1 (stereo not given)	none
N#Cc1cn2c(nc1-c1ccc(Cl)cc1)nc1ccccc12	USP8 block 70.9, USP10 inh 52.8
CCN1[C@H]2CCN(C(=O)Nc3ccccc3)CC[C@@H]2Oc2ccccc2S1(=O)=O	none
Cc1ccc(NC(=O)CSc2ncnc3nc[nH]c23)c(Cl)c1	none
O=C(CCc1ccc(S(=O)(=O)N2CCOCC2)cc1)OCC(=O)c1ccc(-c2ccccc2)cc1	USP8 block 31.4, USP10 inh 37.7
COc1ccccc1NC(=O)Nc1ccc(NC(=O)c2ccccc2O)cc1	USP8 block 84.8
COc1ccc(CC(=O)N2CCc3cc(OC)c(OC)cc3C2COc2ccc([N+](=O)[O-])cc2)cc1 (stereo not given)	none
COc1ccccc1CNC(=O)CCCn1c(=O)c2ccccc2n(CC(=O)N2CCN(c3ccccc3)CC2)c1=O	none
Cc1noc(C)c1-c1ccc(S(=O)(=O)Nc2ccc(C#N)cc2)cc1	USP8 block 31
O=C(Nc1ccccc1)N1CCC2(C1)CN(C1CCN(Cc3ccccc3)CC1)C2	none
COc1ccccc1NS(=O)(=O)c1cc(C(=O)NCc2ccncc2)ccc1C	none
Cc1cccc(NC(=O)COC(=O)c2sc3cc(F)ccc3c2Cl)c1	none
Cc1ccc(-c2cc(=O)n(CC(=O)Nc3ccc(C(C)C)cc3)cn2)cc1	USP8 block 33.8, USP10 inh 42.5
O=C(NCCCN1CCc2ccccc2C1)c1cc2c(s1)CS(=O)(=O)C2	USP8 block 46.1
Cc1cccc(CCN2C(=O)CCc3c(C)nc(C4CCCNC4)nc32)c1 (stereo not given)	USP7 block 32.9
COc1ccccc1C(=O)N1CCC(S(=O)(=O)c2ccc(-c3ccco3)cc2)CC1	USP8 block 53.4
COc1ccc(NC(=O)CCN(c2ccc(C)cc2)S(=O)(=O)c2ccc(C)cc2)cc1Cl	none
COc1cc(C2CCN(C(=O)Nc3ccc(C(=O)O)cc3)CC2)on1	none
O=C(Nc1ccc(F)cc1)Nc1ccc2ccccc2n1	USP8 block 50.6
Cc1ccccc1C(=O)NCc1csc(-c2ccccc2)n1	none
Cc1ccc(-c2cc(C(=O)Nc3ccccc3Cl)[nH]n2)c(O)c1C	USP8 block 33.1
CCN(C=C1NC(=O)c2ccccc2N1)CC(=O)Nc1ccc(Cl)c(C(F)(F)F)c1	USP8 block 30.3
COc1ccc(C2c3cccn3CCN2C(=O)Nc2ccc(OC)c(OC)c2)cc1 (stereo not given)	none
O=C(CN1CCN(S(=O)(=O)c2ccc3c(c2)OCCCO3)CC1)N1CCCc2ccccc21	none
O=C(COC(=O)c1ccc2c(c1)OCO2)Nc1ccc2[nH]c(=O)[nH]c2c1	none
CCOC(=O)C1CCCN(c2c(S(=O)(=O)c3ccc(C)cc3)cnc3ccc(OCC)cc23)C1 (stereo not given)	none
CCOc1ccc(-c2ccc3nnc(SCC(=O)Nc4ccc(F)cc4)n3n2)cc1	USP8 block 78.3, USP10 inh 37.9
CCOC(=O)N1CCN(c2ncc3c(=O)n(C4CCCC4)c(=O)[nH]c3n2)CC1	none
O=C(O)c1ccc(OC(=O)C(c2ccccc2)c2ccccc2)cc1	none
Cc1ccccc1C(=O)Nc1ccc(Cc2ccc(NC(=O)c3ccccc3C)c(O)c2)cc1O	USP8 block 43
CC(=O)Nc1ccc(CN2CCC3(Cc4ccccc4CN(C(C)=O)C3)C2)cc1 (stereo not given)	none
O=C(Nc1ccc(O)cc1)c1cccn2c(-c3ccccc3F)nnc12	USP8 block 56
COC1=CC(=O)c2c(O)c3c(c(C)c2C1=O)C[C@@]1(O)[C@H](O[C@H]2CC[C@H](O[C@H]4C[C@@](C)(O)[C@H](OC(=O)c5c(C)ccc(C)c5O)[C@H](C)O4)[C@@H](C)O2)C(=O)C(C(C)=O)=C(O)[C@@]1(O)C3=O	USP7 block 55.3, UCHL1 inh 57.5
O=C(Nc1ccc(F)c(F)c1)c1cnc2ccccc2n1	none
O=C(CCCc1nnc2c(=O)n(-c3cccc(F)c3)ccn12)NCc1ccc(F)cc1	USP8 block 47.7
CC(=O)c1cccc(NC(=O)COC(=O)c2sc3cc(F)ccc3c2Cl)c1	USP10 inh 30.8
O=C(c1c(F)cccc1F)N1CC2CCCN2c2ccc(C(F)(F)F)cc21 (stereo not given)	USP8 block 34
O=C(Nc1noc2ccccc12)c1ccco1	USP8 block 47
O=C(Oc1ccc(F)cc1)c1cc(-c2ccc3c(c2)OCCO3)on1	USP8 block 55.1
O=C(Nc1ccc2c(c1)OCO2)c1[nH]nc2c1CCc1ccccc1-2	USP8 block 84.8
Cc1cc(=O)n(CC(=O)Nc2ccc3c(c2)OCCO3)c2c1c(C)nn2-c1ccccc1	none
O=C(Cn1c(=O)c2sccc2n(CC(=O)NCCC2=CCCCC2)c1=O)NCc1ccccc1Cl	USP10 inh 37.4
COc1ccc(CCC(=O)Nc2nnc(C3CC(=O)N(c4ccccc4)C3)s2)cc1 (stereo not given)	USP10 inh 34
COc1ccc(CCNC(=O)Cn2c(=O)c3sccc3n(Cc3cccc([N+](=O)[O-])c3)c2=O)cc1OC	USP10 inh 32.0
COc1ccc(CCN2COc3c(cc(Cl)c4cccnc34)C2)cc1OC	USP8 block 97.3, UCHL1 inh 30.8
COc1ccc2cc(-c3nc4cc(C)ccn4c3NCc3ccccc3)c(=O)[nH]c2c1	none
COc1ccc(NS(=O)(=O)c2cc(NC(=O)CC(=O)c3ccc([N+](=O)[O-])cc3)ccc2Cl)cc1	USP8 block 58, USP10 inh 58
O=C(Nc1cccc(C(F)(F)F)c1)c1ccc2c(c1)SC1=NS(=O)(=O)CCN12	none
COc1cc(C2CCN(C(=O)c3ccccc3)CC2)on1	USP8 block 32
COC(=O)c1ccc(CNC(=O)c2ccc(Oc3ccccc3)cc2)cc1	USP8 block 34
O=C(CCCc1nnc2c(=O)n(-c3cccc(F)c3)ccn12)NCCc1ccccc1	none
Cc1cnn(CC2CN(Cc3cc(C#N)ccc3F)CCO2)c1 (stereo not given)	none
CSc1cccc(Nc2cc(C(=O)N3CCOCC3)c3ccccc3n2)c1	none
O=C(Cn1nc(-c2ccccc2)cc(NC(=O)c2ccccc2)c1=O)Nc1ccc(F)cc1	USP10 inh 37.9 (no result: USP7 block)
Cc1ccc(-n2ncc3c(NCc4ccco4)ncnc32)cc1Cl	none
COc1ccc(CCNC(=O)c2ccc3c(c2)SC2=NS(=O)(=O)CCN23)cc1	USP8 block 35.1
Cc1cccc(C)c1NC(=O)C1(NC(=O)c2ccc(Br)cc2)CCCCC1	USP8 block 43.2
Cc1ccc(C(=O)Nc2c(-c3ccc4c(c3)OCO4)c(=O)c3ccccc3n2C)cc1	USP8 block 41
COc1ccc(NS(=O)(=O)c2cccc(NC(=O)CC(=O)c3ccc([N+](=O)[O-])cc3)c2)cc1	USP10 inh 46
COc1ccc(NC(=O)CC(=O)c2ccc([N+](=O)[O-])cc2)cc1S(=O)(=O)Nc1ccc(Cl)cc1	USP8 block 58, USP10 inh 49
Cn1nc(-c2nc(-c3ccccc3)no2)c2c1CCN(C(=O)C1(c3ccccc3)CC1)C2	none
O=c1cc(-c2cc3ccccc3oc2=O)c2ccc(O)cc2o1	none
CC(C)(C)c1cc(C(=O)N2CCC[C@H](C(=O)c3ccc(F)cc3)C2)n[nH]1	none
